# Test results published in the supplement of paper PMC10681739.
# Experiments:
# ETS1 [1] = target: T1, ETS1 (UniProt P14921); experiment: ETS1 binding intensity (PBM fluorescence), ETS1 alone (arbitrary fluorescence units); higher = stronger binding; details: ETS1 concentration 1 nM; RUNX1 concentration 0 nM
# T1 sequence: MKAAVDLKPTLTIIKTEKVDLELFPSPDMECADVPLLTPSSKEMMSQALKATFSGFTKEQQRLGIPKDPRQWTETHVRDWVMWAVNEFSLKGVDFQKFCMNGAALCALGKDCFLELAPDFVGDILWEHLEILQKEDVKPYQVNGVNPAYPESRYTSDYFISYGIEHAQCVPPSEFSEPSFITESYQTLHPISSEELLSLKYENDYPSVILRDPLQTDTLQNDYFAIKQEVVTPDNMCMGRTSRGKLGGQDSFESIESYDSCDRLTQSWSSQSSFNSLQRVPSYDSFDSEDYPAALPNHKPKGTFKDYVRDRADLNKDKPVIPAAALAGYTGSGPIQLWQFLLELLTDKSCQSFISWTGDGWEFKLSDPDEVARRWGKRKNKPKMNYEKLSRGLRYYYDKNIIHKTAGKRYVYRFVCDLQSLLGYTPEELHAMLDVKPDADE
# RUNX1 [2] = target: RUNX1 (UniProt Q01196); experiment: RUNX1 binding intensity (PBM fluorescence), RUNX1 alone (arbitrary fluorescence units); higher = stronger binding; details: RUNX1 concentration 2 nM; ETS1 concentration 0 nM
# Experimental: (§1)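 Cooperative gcPBM on 36-bp genomic probes with neighbouring ETS1 and RUNX1 sites. Recombinant human RUNX1 (2 nM) was incubated alone or with ETS1 (25 nM) and detected with anti-RUNX1 antibody plus Alexa488 secondary. Values are medians over 4 replicate spots; the RUNX1+ETS1 data were normalised to the RUNX1-only data. The probes sit in constant array flanks that are not printed.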
# ETS1 [3] = target: T1, ETS1; experiment: ETS1 binding intensity (PBM fluorescence) in presence of RUNX1, normalised to ETS1-only experiment (arbitrary fluorescence units); higher = stronger binding; details: ETS1 concentration 1 nM; RUNX1 concentration 25 nM
# RUNX1 [4] = target: RUNX1 (UniProt Q01196); experiment: RUNX1 binding intensity (PBM fluorescence) in presence of ETS1, normalised to RUNX1-only experiment (arbitrary fluorescence units); higher = stronger binding; details: RUNX1 concentration 2 nM; ETS1 concentration 25 nM
# Experimental: as §1
# 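Throughout, for RUNX1 binding intensity (PBM fluorescence) in presence of ETS1, normalised to RUNX1-only experiment: Full-length recombinant human ETS1 or RUNX1 bound to double-stranded 36-bp genomic probes on microarrays, detected by protein-specific primary antibody and Alexa488 secondary, spot fluorescence as median of four replicate spots.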
# 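Throughout, for RUNX1 binding intensity (PBM fluorescence), RUNX1 alone: Full-length recombinant human RUNX1 bound to double-stranded 36-bp genomic probes on a high-density microarray, scored as Alexa488 fluorescence per spot via anti-RUNX1 antibody, median of four replicate spots.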
# Chain of RUNX1 (Q01196 whole entry): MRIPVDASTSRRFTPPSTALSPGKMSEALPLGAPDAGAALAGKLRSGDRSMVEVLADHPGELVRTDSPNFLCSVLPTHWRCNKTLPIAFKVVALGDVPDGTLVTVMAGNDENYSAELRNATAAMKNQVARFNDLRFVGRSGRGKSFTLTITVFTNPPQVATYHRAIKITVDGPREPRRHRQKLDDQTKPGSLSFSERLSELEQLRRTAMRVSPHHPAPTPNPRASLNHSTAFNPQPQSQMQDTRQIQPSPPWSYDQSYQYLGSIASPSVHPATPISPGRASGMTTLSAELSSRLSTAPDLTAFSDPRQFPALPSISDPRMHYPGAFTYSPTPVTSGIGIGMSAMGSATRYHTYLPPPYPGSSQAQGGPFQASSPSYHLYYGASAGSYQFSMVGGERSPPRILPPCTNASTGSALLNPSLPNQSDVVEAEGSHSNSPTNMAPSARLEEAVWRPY
Sequence,ETS1 binding intensity (ETS1 [1]),RUNX1 binding intensity (RUNX1 [2]),ETS1 binding intensity (ETS1 [3]),RUNX1 binding intensity (RUNX1 [4])
TGGTTAGGGAGAGGGGGATGTGGTTAGGGTGAGGGA,530,1110,3960,1140
GAAGCGGAAGTCGCTGAGGGGTGGTGAAGCGGTTGG,1930,710,2420,1010
GGCGGATGGGGAGAAGAGAGTGGCTGTGGTCTCTGG,371,861,491,712
GCAGAGAGGAAGTGTGGGGGTGGAGGAGGCCGCAGA,681,828,973,1000
TTGCTTTATCACTTCCTGTTTGAGGTTTATATCCAT,5630,1590,9450,3160
CTCATCAGTCATCCGGCTGGACCGCAGGAGCTCTCC,403,933,500,1570
ACAGGAAATGACATCAGAATCTCCAAACCACAACCA,1030,1390,5020,2110
CGGTGGCTTCCGGCCCATGGCGGTGGTTGGTGACTC,807,770,953,1840
GGCTTCCTGCCCAACTACCAAGAAAAAGCCACAAAG,453,1100,962,2040
CTGCTGCCGCGAACAGGAAACCACTACAATCAGGAG,2840,816,4530,1100
CCCCACATCCGGGGGCCGGGGCCGGGCTGTGGGCTT,524,739,516,2140
AGGAGAAGGAAGAGGATGTTGAGGTTGGGGGAAACC,1610,726,2530,882
AGAAAAGGAAATGGTGGGCTGCACACCACAGCTCAC,477,728,461,1130
CTTTGCTGCAGGATGTTCTAACCACAAGCCCAGGAG,1070,3030,6670,7310
GACTCTTCCGGCCCAGAGCTTTCGGAGTGCGGTTGC,399,858,704,2130
ACAGAGAAGCTTCCTATTGTGGGATTCACCACCACC,623,735,705,942
TTCAATCACAGGAAACAGACGTCACCCACAGACCTA,1090,794,2200,983
GGTTGTAAGTTCACAGGATGTGGTGTGTCCCTGTGG,4130,827,6360,1400
ACTATTTTTAGACTTCCCCACCCCGCAGTTTCAAGG,601,1270,554,1010
TTACGACACTTCCGGCGACGCCCCGCAGCCTTCACC,2890,834,2740,1880

Sequence,ETS1 binding intensity (ETS1 [1]),RUNX1 binding intensity (RUNX1 [2]),ETS1 binding intensity (ETS1 [3]),RUNX1 binding intensity (RUNX1 [4])
TGGGGAGCAGGAAGCTGGGGGCGGTTGTGGAGGGAC,1130,723,1600,867
CGGTCAGGTCGCAGGAAACCACAGCGGCAGCGCGGC,732,1370,1870,1840
TCCCCACATCCTTTAAAACGATGAGATAACCACATG,398,1000,636,2960
TCCAAGGCGGAAAAAACCCGCCCTAAACCGCACCCC,464,1470,1040,1460
AACTGTCTCTACCCAGGAAGTGGTTTTATTTAAAAG,5160,1020,14900,2190
AAAGCAAAGTCAAGAGGATGTGGTGACCAATTCTGC,1320,685,2860,855
GCTCCTGGCCCGCACTTCCGACCACACACTGGGGAC,557,1180,592,1610
TCCCCTCTCCCCATCCGCCCGAGACCACAGCCACTC,592,1340,495,1570
ACCCAGGAGGCGGAAGTTGTGGTGAGCCGAGATCGC,4020,862,11600,3150
AACATCCGGTTCCCGGTTCTGCCCCCTACCGCAGCT,3190,917,5870,3920
AGATCAACTTCCACATCCGGTGGTAACAGGGCCCTA,5380,835,5560,2970
GGACCGGAAGTTAAGGCGTTCGCGGCGTGTGGTAAG,8560,626,11800,1560
GCCCCGGAAGCTCCTTAAGGAGGACCGTGTGGGTTT,605,746,718,944
GAAGCAGACAGGAAGTGGGTCTGAGCGGTGGAGGGA,7670,690,8610,1910
CAAATGAATAAAGGATGTGGTAAATTATTTTCTTCT,935,814,5660,1780
CGGCTGGCAGGAAGTGGCCACTTGAACCGCAGATGC,4480,1190,23300,3880
AAATCACGTACCCGGAAACCACATGCACAGAAGTGG,2010,980,2930,1550
ACGACGTCCCGGAAGTGCTGCGGCAATGTTGCTCTT,5570,759,6620,1470
AGATTTTGTCTTCCTGTTGTGGCAACATCTGTAGAA,521,1210,406,1520
